# Assay outcomes from PubChem.
# MITF inh – MITF inhibitors, primary screen, biochemical, AlphaScreen, human; inhibition, % at 2.6 µM; AlphaScreen MITF homodimerization, bead proximity signal; Microphthalmia-associated transcription factor (Homo sapiens), O75030; AID 1259374, 2018; hit rate 0.91% among 650,000; in the data active = inhibition above about 50%;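 also: 0% = vehicle wells with protein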
# GPR151 ag – activators of human GPR151, primary screen, cell-based, PathHunter beta-arrestin, luminescence | AID 1508602, 2020 | PathHunter beta-arrestin GPR151 cells | activation, % at 11.2 µM | hit rate 1% among 650,000; in the data active = activation above about 4.9%;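 also: 0% = median of compound wells and 100% = cells with positive control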
# FBW7 act – FBW7 E3 ligase activators, primary screen, biochemical, AlphaScreen, human. F-box/WD repeat-containing protein 7 (Homo sapiens), Q969H0. AlphaScreen FBW7–phospho-cyclin E peptide binding, activator screen. normalized activity (activation), % at 26.1 µM. hit rate 0.13% among 650,000. AID 1259310, 2017; in the data active = normalized activity above about 1.9%;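 also: purified mutant Fbw7 with reduced substrate affinity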
# TEAD-YAP block – TEAD-YAP interaction inhibition, primary screen, TEAD-YAP interaction inhibitor project, luminescence, HEK-TIYL cells; TEAD-Gal4/YAP UAS-luciferase luminescence; inhibition, % at 9.12 µM; hit rate 1.4% among 640,000; AID 1259422, 2018; in the data active = inhibition above about 32%;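 also: 0% = median of test compound wells and 100% = reference inhibitor wells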
# GPR151 confirm – GPR151 activators, triplicate retest, confirmation, cell-based, PathHunter beta-arrestin, luminescence | shares compounds with GPR151 ag | GPR151 PathHunter beta-arrestin cells, 90 min; % of EA-reagent control over plate median | activation, % at 11.2 µM | 6,700 tested, under 10 active | AID 1508609, 2020;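 active = mean percent activation across replicates above the confirmation screen cutoff of 4.91%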
# GPR119 counter – GPR119 activators in beta-arrestin cells, counter-screen for GPR151 activator project, cell-based, PathHunter beta-arrestin, luminescence, triplicate. shares compounds with GPR151 ag. 90 min; 0 = compound-well median, 100 = enzyme-acceptor control. activation, % at 11.2 µM. hit rate 0.3% among 6,700. AID 1508611, 2020;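 active = mean percent activation in the counterscreen above 29.09%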;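 also: counterscreen on off-target GPR119 to flag nonselective hits from the GPR151 activator screen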
# Starred values were filed as active, the others as inactive; / = no result shown. Rows were chosen to be rich in hits. Some 3.5% of all compounds tested hit in one or more screens of this group.
SMILES,MITF inh,GPR151 ag,FBW7 act,TEAD-YAP block,GPR151 confirm,GPR119 counter
O=C(Nc1ccccc1F)C1CCN(C(=O)Cc2ccccc2)CC1,3,5.4*,0,1,-1,-12
Cc1ccc(CSCC2Nc3ccc(C(=O)N4CCC5(CC4)OCCO5)cc3NC2=O)cc1 (stereo not drawn),11,-1,0,10,/,/
COc1ccc(CCNc2cc(N3CCN(S(=O)(=O)Cc4ccccc4)CC3)ccc2[N+](=O)[O-])cc1OC,5,4,0,7,/,/
COc1ccc(OCC(=O)Nc2ccc3oc(=O)ccc3c2)cc1,-1,5.8*,0,10,0,9
COc1ccccc1CN[C@H]1C[C@H]2C(=O)N[C@@H](CC(C)C)C(=O)N2C1,-13,6.1*,0,-12,2,11
O=C(COc1ccccc1)NCCc1cn2ccsc2n1,4,5.0*,-1,2,2,12
COc1ccc(C2CC(c3c(-c4ccccc4)c4cc(Br)ccc4[nH]c3=O)=NN2C(C)=O)cc1 (stereo not drawn),2,2,0,16,/,/
CCc1ccccc1N(C)C(=O)c1cc2cc(OC)ccc2oc1=O,12,5.9*,0,-19,0,1
COCCCNC(=O)/C(C#N)=C/c1cc(C)n(-c2ccc(C)cc2)c1C,10,0,0,5,/,/
Cc1ccc(C)c(N(CC(=O)Nc2c(C)n(C)n(-c3ccccc3)c2=O)S(=O)(=O)c2ccccc2)c1,5,1,0,9,/,/
CC1CCC2(CC1)NC(=O)N(CC(=O)NC(=O)NCc1ccccc1)C2=O (stereo not drawn),17,5.5*,0,1,0,-4
COc1ccc(S(=O)(=O)Oc2cccc(C=C3C(=O)NC(=S)NC3=O)c2)cc1,5,-1,1,6,/,/
O=C(Nc1nc2c(s1)-c1cccc3cccc-2c13)C1CC1,-1,5.0*,0,-27,2,13
Nc1c(-c2ccccc2)c2cc(Br)ccc2[nH]c1=O,6,-2,1,-9,/,/
O=C1NC(=S)S/C1=C\c1ccc(-c2ccc(C(=O)O)cc2)o1,38,0,0,10,/,/
Cc1cc(C)c(S(=O)(=O)N(CC(=O)NCc2cccnc2)C2CCCCC2)c(C)c1,-6,1,0,-4,/,/
COc1ccc(-c2cc(NCCc3ccc(O)cc3)nc(N)n2)cc1,7,-1,0,-44,/,/
CCOc1ccccc1Nc1ccc(C(=O)N2CCCC2)cn1,13,8.7*,0,8,0,4
O=C(O)CCC(=O)N1N=C(c2c(-c3ccccc3)c3cc(Br)ccc3[nH]c2=O)CC1c1ccco1 (stereo not drawn),-7,5.4*,0,8,0,3
Oc1cccc(C=Nc2ccccc2O)c1,-10,-1,0,-3,/,/
Cc1cccc(-c2nc(CS(=O)CC(=O)N3CCCC3)c(C)o2)c1 (stereo not drawn),14,8.2*,0,7,-2,-13
